Test results from PubChem BioAssay AID1159580 (chemical genetic matrix, 2015).
Out of some 5,500 compounds screened, about 2,000 (36%) were called active. Not shown: some 18% with an inconclusive outcome. Rule as the data show it: active = normalized growth mostly below about 0.91 (no sharp cut-off); inconclusive = no clear call, values can overlap the other calls; inactive = mostly above about 0.92. The list shows a part of the results.

Assay: chemical genetic growth profiling, strain panel (AID 1159580);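 also: tested at 20 µM; growth read once vehicle control cultures reached saturation at 30 °C; 1 = growth at the plate median or of vehicle wells; lower values mean less growth of the strain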
Conditions: growth OD

Measured: normalized growth

Cn1nnnc1SCC1=C(C(=O)O)N2C(=O)C(NC(=O)C(O)c3ccccc3)C2SC1 (configuration not stated)
inactive: S. cerevisiae deletion strains, locus YJR075W, strain HOC1, active compounds read low 1.01 | S. cerevisiae deletion strains, locus YKL009W, strain mrt4, active compounds read low 1.01 | S. cerevisiae deletion strains, locus YKL068W, active compounds read low 1.01 | S. cerevisiae deletion strains, locus YKL085W, strain MDH1 (second series), active compounds read low 1.01 | S. cerevisiae deletion strains, locus YKL085W, strain MDH1, active compounds read low 1.01 | S. cerevisiae deletion strains, locus YKL160W, strain elf1, active compounds read low 0.95 | S. cerevisiae deletion strains, locus YKL190W, strain CNB1, active compounds read low 1.02 | S. cerevisiae deletion strains, locus YKR001C, strain vps1, active compounds read low 1 | S. cerevisiae deletion strains, locus YKR026C, strain gcn3, active compounds read low 0.974 | S. cerevisiae deletion strains, locus YKR091W, strain srl3, active compounds read low 0.981 | S. cerevisiae deletion strains, locus YLL001W, strain dnm1, active compounds read low 0.955 | S. cerevisiae deletion strains, locus YLL026W, active compounds read low 0.989 | S. cerevisiae deletion strains, locus YLL041C, strain sdh2, active compounds read low 0.968 | S. cerevisiae deletion strains, locus YLR027C, strain aat2, active compounds read low 0.982 | S. cerevisiae deletion strains, locus YLR039C, strain RIC1, active compounds read low 0.991 | S. cerevisiae deletion strains, locus YLR058C, strain SHM2, active compounds read low 1.02 | S. cerevisiae deletion strains, locus YLR102C, strain apc9, active compounds read low 1 | S. cerevisiae deletion strains, locus YLR113W, strain HOG1, active compounds read low 0.938 | S. cerevisiae deletion strains, locus YLR221C, strain rsa3, active compounds read low 0.98 | S. cerevisiae deletion strains, locus YLR258W, strain gsy2, active compounds read low 0.981 | S. cerevisiae deletion strains, locus YLR262C, strain YPT6 (second series), active compounds read low 0.973 | S. cerevisiae deletion strains, locus YLR262C, strain YPT6, active compounds read low 1.1 | S. cerevisiae deletion strains, locus YLR268W, strain sec22, active compounds read low 0.988 | S. cerevisiae deletion strains, locus YLR320W, strain mms22, active compounds read low 0.952 | S. cerevisiae deletion strains, locus YLR330W, strain CHS5, active compounds read low 1.01 | S. cerevisiae deletion strains, locus YLR342W, strain FKS1 (second series), active compounds read low 1.02 | S. cerevisiae deletion strains, locus YLR342W, strain FKS1, active compounds read low 0.972 | S. cerevisiae deletion strains, locus YLR357W, strain rsc2, active compounds read low 0.952 | S. cerevisiae deletion strains, locus YLR370C, strain arc18, active compounds read low 0.967 | S. cerevisiae deletion strains, locus YLR371W, strain rom2, active compounds read low 0.999 | S. cerevisiae deletion strains, locus YLR384C, strain iki3, active compounds read low 0.962 | S. cerevisiae deletion strains, locus YLR418C, strain cdc73, active compounds read low 1 | S. cerevisiae deletion strains, locus YML016C, strain PPZ1, active compounds read low 1.01 | S. cerevisiae deletion strains, locus YML032C, strain rad52, active compounds read low 1 | S. cerevisiae deletion strains, locus YML120C, strain ndi1, active compounds read low 0.964 | S. cerevisiae deletion strains, locus YML124C, strain tub3, active compounds read low 1.01 | S. cerevisiae deletion strains, locus YMR058W, strain fet3, active compounds read low 0.966 | S. cerevisiae deletion strains, locus YMR078C, strain ctf18, active compounds read low 1 | S. cerevisiae deletion strains, locus YMR125W, strain sto1, active compounds read low 0.973 | S. cerevisiae deletion strains, locus YMR129W, active compounds read low 0.981 | S. cerevisiae deletion strains, locus YMR205C, strain PFK2, active compounds read low 0.959 | S. cerevisiae deletion strains, locus YMR223W, strain ubp8, active compounds read low 1.01 | S. cerevisiae deletion strains, locus YMR231W, strain pep5, active compounds read low 0.971 | S. cerevisiae deletion strains, locus YMR263W, strain SAP30, active compounds read low 1.03 | S. cerevisiae deletion strains, locus YMR307W, strain GAS1, active compounds read low 0.993 | S. cerevisiae deletion strains, locus YNL067W, strain RPL9B, active compounds read low 1.03 | S. cerevisiae deletion strains, locus YNL071W, strain lat1, active compounds read low 0.978 | S. cerevisiae deletion strains, locus YNL128W, strain TEP1, active compounds read low 1.03 | S. cerevisiae deletion strains, locus YNL153C, strain GIM3, active compounds read low 1.03 | S. cerevisiae deletion strains, locus YNL183C, strain NPR1, active compounds read low 0.926 | S. cerevisiae deletion strains, locus YNL209W, strain ssb2, active compounds read low 0.982 | S. cerevisiae deletion strains, locus YNL233W, strain BNI4, active compounds read low 1.02 | S. cerevisiae deletion strains, locus YNL248C, strain rpa49, active compounds read low 0.968 | S. cerevisiae deletion strains, locus YNL250W, strain rad50, active compounds read low 1.01 | S. cerevisiae deletion strains, locus YNL271C, strain bni1, active compounds read low 1.01 | S. cerevisiae deletion strains, locus YNL298W, strain CLA4, active compounds read low 1.01 | S. cerevisiae deletion strains, locus YNL307C, strain MCK1, active compounds read low 1 | S. cerevisiae deletion strains, locus YNL322C, strain KRE1 (second series), active compounds read low 0.97 | S. cerevisiae deletion strains, locus YNL322C, strain KRE1, active compounds read low 1.02 | S. cerevisiae deletion strains, locus YNR049C, strain mso1, active compounds read low 0.972 | S. cerevisiae deletion strains, locus YNR052C, strain pop2, active compounds read low 0.997 | S. cerevisiae deletion strains, locus YOL006C, strain TOP1, active compounds read low 1.05 | S. cerevisiae deletion strains, locus YOL012C, strain htz1 0.993 | S. cerevisiae deletion strains, locus YOL147C, strain pex11, active compounds read low 0.999 | S. cerevisiae deletion strains, locus YOR001W, strain rrp6, active compounds read low 0.967 | S. cerevisiae deletion strains, locus YOR061W, strain CKA2, active compounds read low 1.02 | S. cerevisiae deletion strains, locus YOR069W, strain VPS5, active compounds read low 1.01 | S. cerevisiae deletion strains, locus YOR070C, strain gyp1, active compounds read low 0.979 | S. cerevisiae deletion strains, locus YOR080W, strain dia2, active compounds read low 0.97 | S. cerevisiae deletion strains, locus YOR083W, strain WHI5, active compounds read low 0.958 | S. cerevisiae deletion strains, locus YOR106W, strain vam3, active compounds read low 0.945 | S. cerevisiae deletion strains, locus YOR136W, strain idh2, active compounds read low 0.995 | S. cerevisiae deletion strains, locus YOR144C, strain elg1, active compounds read low 1 | S. cerevisiae deletion strains, locus YOR184W, strain ser1, active compounds read low 0.99 | S. cerevisiae deletion strains, locus YOR231W, strain MKK1, active compounds read low 0.996 | S. cerevisiae deletion strains, locus YOR265W, strain rbl2, active compounds read low 0.975 | S. cerevisiae deletion strains, locus YOR270C, strain vph1, active compounds read low 0.974 | S. cerevisiae deletion strains, locus YOR290C, strain snf2, active compounds read low 0.924 | S. cerevisiae deletion strains, locus YOR316C, strain cot1, active compounds read low 0.996 | S. cerevisiae deletion strains, locus YPL051W, strain arl3, active compounds read low 0.964 | S. cerevisiae deletion strains, locus YPL055C, strain LGE1, active compounds read low 1.07 | S. cerevisiae deletion strains, locus YPL078C, strain atp4, active compounds read low 0.968 | S. cerevisiae deletion strains, locus YPL106C, strain sse1, active compounds read low 0.958 | S. cerevisiae deletion strains, locus YPL240C, strain hsp82, active compounds read low 0.991 | S. cerevisiae deletion strains, locus YPL241C, strain CIN2, active compounds read low 1.01 | S. cerevisiae deletion strains, locus YPL256C, strain CLN2, active compounds read low 0.987 | S. cerevisiae deletion strains, locus YPR119W, strain clb2, active compounds read low 0.991 | S. cerevisiae deletion strains, locus YPR141C, strain kar3, active compounds read low 1 | S. cerevisiae deletion strains, locus YPR163C, strain tif3, active compounds read low 0.994 | S. cerevisiae deletion strains, locus YPR167C, strain met16, active compounds read low 1.01 | S. cerevisiae deletion strains, strain wtn01, active compounds read low 1 | S. cerevisiae strains, strain wild type, active compounds read low 1.02
